A short description of assay [1]: Nuclear factor erythroid 2-related factor 2/antioxidant responsive element (Nrf2/ARE) small molecule agonists: qHTS cell viability counter screen in human keratinocytes (AID 1919968; active = well fitted curve in the direction sought with a large enough effect in the repeat runs; an effect the other way counts as inactive or inconclusive; also: nearly all actives have a fitted effect of over 55% in size). An outline of the steps:
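Cells of the KeratinoSens line were plated at 1,500 per well and left for 5 h before compound transfer from DMSO stocks. After a 23 h incubation (37 C, 5% CO2), CellTiter-Fluor was added. Signal was taken as fluorescence intensity 1 h later.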
(In general: qHTS replaces the single test concentration by a dilution series.)

A short description of assay [2]: Nuclear factor erythroid 2-related factor 2/antioxidant responsive element (Nrf2/ARE) small molecule agonists: luciferase reporter gene qHTS assay in human keratinocytes (AID 1919969). Also: nearly all actives have a fitted effect of over 35% in size. Also: potency is read from the fitted curve at half-maximal effect.
The target in assay [3] is Gonadotropin-releasing hormone receptor (Homo sapiens) (UniProt P30968). Put plainly: Human gonadotropin-releasing hormone receptor (GnRHR) small molecule agonists, calcium flux assay in GnRHR-HEK293 cells (AID 1920063). Also: nearly all actives have a fitted effect of over 35% in size. An outline of the steps:
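Compounds dissolved in DMSO are pin-transferred onto dye-loaded GnRHR-HEK293 cells, which were seeded 18 h before at 37 C/5% CO2. Calcium signal is read as fluorescence intensity at 1 s intervals for 3 min.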

In assay [4] the target is KiSS-1 receptor (Homo sapiens) (UniProt Q969F8). Description: Human kisspeptin (KISS1R) small molecule agonists, calcium flux assay in KISS1R-HEK293 cells (AID 1920064; active = well fitted curve in the direction sought with a large enough effect in the repeat runs; an effect the other way counts as inactive or inconclusive). The essentials:
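Cell line: HEK293, stable human KISS1R. Dye loading 1 h at 37 C after 18 h culture. Read: kinetic fluorescence, 480/540 nm, 3 min at 1 s intervals.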

Assay [5] in a line: G protein-coupled receptor (GPCR) small molecule agonists, calcium flux assay: HEK293 wild type cell line counter screen (AID 1920065). An outline of the steps:
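Tox21 10K compounds, 15 concentrations each in triplicate, pin-transferred in DMSO onto dye-loaded cells; kinetic read at 480/540 nm for 3 min, 1 s intervals.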

Assay [6] can be described thus: p53 small molecule agonists, cell-based qHTS assay with human liver microsomes (AID 1963577).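 Also: p53 response element beta-lactamase reporter cells with liver microsomes plus NADPH.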 An outline of the steps:
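Steps: plate p53RE-bla cells, incubate 5 h at 37 C; add compound in DMSO; add microsomes (0.5 mg/mL final) and NADPH (0.5 mg/mL final); incubate 16 h at 37 C; add LiveBLAzer, 2 h RT; read fluorescence.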

The nature of assay [7]: p53 small molecule agonists, cell-based qHTS assay with rat liver microsomes (AID 1963578). An outline of the steps: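 Metabolic activation is supplied by rat liver microsomes with NADPH (each 0.5 mg/mL final). p53RE-bla cells incubate with compound 16 h at 37 C; reporter activity is measured by LiveBLAzer fluorescence.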
Assay [8] is described as follows: p53 small molecule agonists, cell-based qHTS assay with human liver microsomes: qHTS cell viability counter screen (AID 1963579). Also: nearly all actives have a fitted effect of over 45% in size. An outline of the steps: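 After the 460/530 nm beta-lactamase read, CellTiter-Glo was added to the same wells and luminescence measured after 30 min at room temperature, giving viability of p53RE-bla cells treated 16 h with compounds plus microsomes and NADPH.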

Assay [9] can be described thus: p53 small molecule agonists, cell-based qHTS assay with rat liver microsomes: qHTS cell viability counter screen (AID 1963580). Also: nearly all actives have a fitted effect of over 45% in size. The essentials:
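Counter screen for cytotoxicity under metabolic activation: rat liver microsomes and NADPH, 0.5 mg/mL final each, added with compounds to p53RE-bla HCT-116 cells; 16 h at 37 C, then ATP luminescence read.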

Assay [10] is described as follows: p53 small molecule agonists, cell-based qHTS assay: qHTS cell viability counter screen (AID 1963581). Also: nearly all actives have a fitted effect of over 45% in size. The essentials:
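ATP content measured by luminescence in HCT-116 p53RE-bla cells treated 16 h at 37 C, same wells as the reporter screen.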

Assay [11] is described as follows: p53 small molecule agonists, cell-based qHTS assay (AID 1963582; active = well fitted activation curve with a large enough effect in the signal ratio in the repeat runs, not every such curve was filed as active; the % refers to the signal ratio). The essentials: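 16 h compound exposure (37 C) of p53 response element–bla cells, preceded by 5 h recovery at 37 C/5% CO2; read-out via LiveBLAzer B/G FRET substrate, 2 h RT, fluorescence intensity.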
Assay [12] addresses 5-hydroxytryptamine receptor 2A (Homo sapiens) (UniProt P28223). Put plainly: 5-hydroxytryptamine receptor 2A (HTR2A) small molecule agonists, cell-based qHTS assay (AID 1963587). Also: nearly all actives have a fitted effect of over 30% in size. Also: potency is read from the fitted curve at half-maximal effect. An outline of the steps: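 HTR2A-CHO cells, plated 18 h at 37 C/5% CO2, dye-loaded 1 h at 37 C; compounds in DMSO added by pin tool (agonist mode). Intracellular calcium flux read as kinetic fluorescence on FDSS over 2 min at 1 s intervals.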

Assay [13] in a line: cAMP Responsive Elements (CRE) small molecule agonists, cell-based qHTS assay (AID 1963590). The essentials:
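HEK 293T cells stably bearing CRE-bla were plated at 2,000 cells per well and rested 18 h. Compounds, positive controls or DMSO were added for 3 h at 37 C. LiveBLAzer B/G substrate was then loaded for 2 h at room temperature.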

Assay [14] can be described thus: cAMP Responsive Elements (CRE) small molecule antagonists, cell-based qHTS assay (AID 1963591; active = well fitted inhibition curve with a large enough effect in the signal ratio in the repeat runs, not every such curve was filed as active; the % refers to the signal ratio). An outline of the steps:
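First, CRE-bla HEK293T cells settled 18 h at 37 C. Next, compound and 0.25 uM final NKH477 were applied for 3 h. Last, LiveBLAzer B/G substrate was loaded for 2 h at room temperature.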

Assay [15] deals with Beta-2 adrenergic receptor (Homo sapiens) (UniProt P07550). Put plainly: Adrenergic beta2 receptor (ADRB2) small molecule antagonists, cell-based qHTS assay (AID 1963592). Also: series mostly up to about 92 µM; nearly all actives have a fitted effect of over 50% in size. The essentials: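 Assay format: CHO-ADRB2 cells, 18-20hr seeding at 37C/5% CO2, then compound plus 1nM isoproterenol agonist mix for 0.5hr RT. Homogeneous time-resolved fluorescence cAMP detection after 1hr, expressed as 665/615 nm ratio.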

Assay [16] has the same target. Put plainly: Adrenergic beta2 receptor (ADRB2) small molecule agonists, cell-based qHTS assay (AID 1963593).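 Also: CHO cells stably overexpressing human ADRB2.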 The essentials: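 CHO cells stably over-expressing ADRB2 were plated overnight at 37C, then dosed with compounds plus a stimulation mix containing 100uM IBMX and 25uM Ro-20-1724 for 0.5hr at room temperature. cAMP was measured by HTRF competition, 1hr.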
For assay [17], the target named is D(2) dopamine receptor (Homo sapiens) (UniProt P14416). Put plainly: Dopamine D2 receptor (DRD2) small molecule agonists, cell-based qHTS assay (AID 1963594). Also: nearly all actives have a fitted effect of over 35% in size. An outline of the steps: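 HEK293 cells stably expressing DRD2 were cultured 24 h at 37 C, then given Ro20-1724 (0.1 mM final) and compounds for 10 min at room temperature. NKH477 (200nM) was then added for 30 min. cAMP was read by HTRF.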

The target is the same in assay [18]. Put plainly: Dopamine D2 receptor (DRD2) small molecule antagonists, cell-based qHTS assay (AID 1963595; active = well fitted inhibition curve with a large enough effect in the signal ratio in the repeat runs, with a control signal flat; the % refers to the signal ratio; also: potency is read from the fitted curve at half-maximal effect). The essentials:
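In this cell-based antagonist screen, compounds act for 10 min at room temperature before a 30 min challenge with 12 nM quinpirole and 200 nM NKH477. cAMP is quantified by HTRF competition in DRD2-HEK293 cells containing 0.1 mM Ro20-1724.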

Assay [19] deals with Muscarinic acetylcholine receptor M1 (Homo sapiens) (UniProt P11229). Description: Cholinergic receptor muscarinic 1 (CHRM1) small molecule agonists, cell-based qHTS assay (AID 1963589). Also: nearly all actives have a fitted effect of over 35% in size. An outline of the steps: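 Homogeneous fluorescence calcium flux, agonist mode. Human M1-expressing CHO cells; compound dosed at 15 concentrations, three independent runs; signal sampled every 1 sec.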

The target is the same in assay [20]. Description: Cholinergic receptor muscarinic 1 (CHRM1) small molecule antagonists, cell-based qHTS assay (AID 1963588). Also: nearly all actives have a fitted effect of over 40% in size. An outline of the steps:
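Compounds were tested at 15 concentrations in three independent runs. Dye-loaded CHRM1-CHO cells were exposed 5 min at room temperature before stimulation by acetylcholine added at 50nM. Intracellular calcium was read kinetically on FDSS for 3 min.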

Structures are written as SMILES. A number with no mark means an inactive call. Records with an inconclusive call do not appear. Activity calls are given as the source filed them. Unless noted, calls follow the shape of the full dose curve.

D(2) dopamine receptor (Homo sapiens), sequence (P14416 whole entry, looked up): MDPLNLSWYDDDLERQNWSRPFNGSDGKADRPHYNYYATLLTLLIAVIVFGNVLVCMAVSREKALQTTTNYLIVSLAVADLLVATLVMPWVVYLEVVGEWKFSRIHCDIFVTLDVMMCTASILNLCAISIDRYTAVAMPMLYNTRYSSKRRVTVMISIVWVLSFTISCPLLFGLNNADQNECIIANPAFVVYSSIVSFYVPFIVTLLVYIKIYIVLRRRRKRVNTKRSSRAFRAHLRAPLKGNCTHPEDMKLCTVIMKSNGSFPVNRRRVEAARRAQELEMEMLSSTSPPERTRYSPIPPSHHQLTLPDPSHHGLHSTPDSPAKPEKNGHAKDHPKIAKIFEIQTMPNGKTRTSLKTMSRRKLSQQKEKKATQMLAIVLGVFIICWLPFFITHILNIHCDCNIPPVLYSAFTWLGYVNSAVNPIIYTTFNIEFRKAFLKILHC
Beta-2 adrenergic receptor (Homo sapiens), sequence (P07550 whole entry, looked up): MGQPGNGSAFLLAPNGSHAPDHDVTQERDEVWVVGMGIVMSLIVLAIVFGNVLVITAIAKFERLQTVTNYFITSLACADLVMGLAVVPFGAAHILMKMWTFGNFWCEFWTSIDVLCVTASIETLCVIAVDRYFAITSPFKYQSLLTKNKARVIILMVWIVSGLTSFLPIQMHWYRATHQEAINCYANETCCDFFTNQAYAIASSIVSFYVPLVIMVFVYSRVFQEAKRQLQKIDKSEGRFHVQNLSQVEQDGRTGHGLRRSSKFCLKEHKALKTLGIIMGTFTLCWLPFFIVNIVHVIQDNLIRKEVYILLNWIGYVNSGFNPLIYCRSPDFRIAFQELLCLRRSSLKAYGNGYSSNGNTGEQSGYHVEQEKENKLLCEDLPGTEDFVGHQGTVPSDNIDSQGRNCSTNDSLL
5-hydroxytryptamine receptor 2A (Homo sapiens), sequence (P28223 whole entry, looked up): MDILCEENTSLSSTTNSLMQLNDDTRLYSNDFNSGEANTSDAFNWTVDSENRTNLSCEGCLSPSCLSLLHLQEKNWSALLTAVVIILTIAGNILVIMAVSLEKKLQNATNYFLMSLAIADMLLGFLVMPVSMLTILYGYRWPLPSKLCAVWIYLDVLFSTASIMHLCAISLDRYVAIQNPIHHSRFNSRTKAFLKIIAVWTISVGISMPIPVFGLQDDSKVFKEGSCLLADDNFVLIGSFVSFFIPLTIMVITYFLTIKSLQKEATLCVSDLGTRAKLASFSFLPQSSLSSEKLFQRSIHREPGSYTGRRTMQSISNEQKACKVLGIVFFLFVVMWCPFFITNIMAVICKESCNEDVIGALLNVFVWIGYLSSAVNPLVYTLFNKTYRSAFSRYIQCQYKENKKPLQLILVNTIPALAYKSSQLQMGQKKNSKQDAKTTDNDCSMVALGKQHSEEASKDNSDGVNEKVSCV
Gonadotropin-releasing hormone receptor (Homo sapiens), sequence (P30968 whole entry, looked up): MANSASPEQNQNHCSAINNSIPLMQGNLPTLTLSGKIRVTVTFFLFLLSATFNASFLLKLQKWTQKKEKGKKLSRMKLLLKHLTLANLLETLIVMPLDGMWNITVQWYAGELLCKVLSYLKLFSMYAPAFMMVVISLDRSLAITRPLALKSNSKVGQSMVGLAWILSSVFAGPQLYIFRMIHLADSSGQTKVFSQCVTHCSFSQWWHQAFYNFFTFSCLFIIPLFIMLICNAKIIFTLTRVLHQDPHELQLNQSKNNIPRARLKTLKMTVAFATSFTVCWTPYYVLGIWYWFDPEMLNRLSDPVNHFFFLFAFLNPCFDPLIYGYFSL
Muscarinic acetylcholine receptor M1 (Homo sapiens), sequence (P11229 whole entry, looked up): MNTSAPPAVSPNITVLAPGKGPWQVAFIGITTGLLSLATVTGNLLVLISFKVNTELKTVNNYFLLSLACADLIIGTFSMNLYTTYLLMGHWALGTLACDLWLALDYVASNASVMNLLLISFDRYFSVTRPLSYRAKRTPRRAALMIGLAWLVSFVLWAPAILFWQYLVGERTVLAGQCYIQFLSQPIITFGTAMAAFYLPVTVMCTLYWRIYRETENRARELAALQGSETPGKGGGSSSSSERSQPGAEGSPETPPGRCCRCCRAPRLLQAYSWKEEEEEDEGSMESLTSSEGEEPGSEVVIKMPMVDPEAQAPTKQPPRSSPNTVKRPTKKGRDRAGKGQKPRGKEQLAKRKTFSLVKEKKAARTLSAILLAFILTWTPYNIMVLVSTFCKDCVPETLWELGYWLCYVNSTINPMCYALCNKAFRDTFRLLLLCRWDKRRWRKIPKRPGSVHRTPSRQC
KiSS-1 receptor (Homo sapiens), sequence (Q969F8 whole entry, looked up): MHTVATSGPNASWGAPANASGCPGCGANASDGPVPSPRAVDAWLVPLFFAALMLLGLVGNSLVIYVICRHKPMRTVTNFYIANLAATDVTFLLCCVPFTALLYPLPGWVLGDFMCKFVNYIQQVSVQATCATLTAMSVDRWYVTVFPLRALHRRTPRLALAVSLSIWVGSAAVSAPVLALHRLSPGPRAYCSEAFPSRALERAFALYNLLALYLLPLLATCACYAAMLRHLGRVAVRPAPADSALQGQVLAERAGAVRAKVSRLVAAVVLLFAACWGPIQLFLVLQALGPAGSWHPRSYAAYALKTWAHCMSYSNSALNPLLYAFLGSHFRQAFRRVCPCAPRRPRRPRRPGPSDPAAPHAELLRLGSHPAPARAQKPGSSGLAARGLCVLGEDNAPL

On to `C=C(C)C(=O)OCC[N+](C)(C)C`, for which the Potency entry in [1], in assay [3], in [6], in assay [7], in [8] and in [9] was “inactive” throughout. In addition, the Potency result in [10], in assay [11], in [12], in [13], in assay [14] and in [15] was “inactive” each time. In addition, the Potency entry in [16], in assay [17] and in assay [18] was “inactive” each time. Besides, the Potency in assay [2] was 60.9 µM (active). Besides, the result in assay [4] and in assay [5] was inactive.

For `O=C(OCC(O)CO)c1ccccc1Nc1ccnc2c(C(F)(F)F)cccc12` (configuration not stated), the Potency entry in assay [1], in assay [2], in assay [3], in assay [6], in assay [7] and in assay [8] was “inactive” each time. Also, the Potency entry in [9], in assay [10], in assay [11], in assay [12], in assay [19] and in [15] was “inactive” throughout. Also, the Potency result in assay [17] and in [18] was “inactive” throughout. The outcome in assay [4] and in assay [5] was inactive.

As to `NS(=O)(=O)c1cc2c(cc1Cl)CN(C1CCCCC1)C2=O`, the Potency entry in assay [1], in [2], in assay [3], in [6], in [7] and in assay [8] was “inactive” throughout. Moreover, the Potency entry in [9], in assay [10], in assay [11], in [12], in assay [19] and in [15] was “inactive” in each case. The Potency result in [16], in assay [17] and in [18] was “inactive” throughout. The result in assay [4] and in assay [5] was inactive.

For the molecule `CCCC(C(=O)OCCN(CC)CC)(c1ccccc1)c1ccccc1`, the Potency entry in assay [1], in assay [2], in assay [3], in assay [6], in assay [7] and in assay [8] was “inactive” throughout. The Potency entry in assay [9], in [10], in assay [11], in assay [12], in [20] and in [17] was “inactive” throughout. Also, the outcome in assay [4] and in assay [5] was inactive. For the same molecule, the Potency in [18] is 26.6 µM (active).

`CCN(CC)CCOC(=O)C1(c2ccccc2)CCCC1`: the Potency result in assay [1], in assay [2], in assay [3], in [6], in assay [7] and in assay [8] was “inactive” each time. Further, the Potency entry in [9], in [10], in [11], in [12], in [19] and in assay [13] was “inactive” throughout. For the same molecule, the Potency entry in assay [14], in assay [16], in [17] and in assay [18] was “inactive” throughout. The result in assay [4] and in assay [5] was inactive.

With `CN(C)CCc1c[nH]c2ccc(CS(=O)(=O)N3CCCC3)cc12`, the Potency entry in assay [1], in assay [2], in assay [3], in [6], in [7] and in assay [8] was “inactive” each time. In addition, the Potency result in assay [9], in assay [10], in [11], in assay [20], in assay [19] and in [14] was “inactive” each time. Further, the Potency result in [15], in assay [16], in [17] and in [18] was “inactive” each time. Also, the outcome in assay [4] and in assay [5] was inactive. For the same molecule, the Potency in assay [12] is 10.7 µM (active).

For `CCCCOc1cc(C(=O)OCCN(CC)CC)ccc1N`, the Potency entry in assay [1], in assay [2], in [3], in [6], in assay [7] and in [8] was “inactive” in each case. In addition, the Potency entry in assay [9], in [10], in [11], in assay [12], in assay [19] and in assay [13] was “inactive” in each case. For the same molecule, the Potency result in [14], in assay [15], in [16], in assay [17] and in [18] was “inactive” in each case. In addition, the result in [4] and in assay [5] was inactive.

Values taken from PubChem BioAssay (Tox21).
